Screening results deposited in PubChem by National Center for Advancing Translational Sciences (NCATS).
A selection: hits, their analogues and other compounds. The true share with any hit is near 11%.
Luciferase inh = Photinus pyralis luciferase inhibition; purified P. pyralis luciferase, luminescence, biochemical; 76,000 tested, 2.5% active; P08659; Potency, µM (highest dose often 115 µM), most hits filed as inhibitors; further: on the % scale 0 is the no-effect control and ±100 the full control effect; nearly all actives have a fitted effect of over 65% in size
Target sequence (P08659 whole entry, looked up): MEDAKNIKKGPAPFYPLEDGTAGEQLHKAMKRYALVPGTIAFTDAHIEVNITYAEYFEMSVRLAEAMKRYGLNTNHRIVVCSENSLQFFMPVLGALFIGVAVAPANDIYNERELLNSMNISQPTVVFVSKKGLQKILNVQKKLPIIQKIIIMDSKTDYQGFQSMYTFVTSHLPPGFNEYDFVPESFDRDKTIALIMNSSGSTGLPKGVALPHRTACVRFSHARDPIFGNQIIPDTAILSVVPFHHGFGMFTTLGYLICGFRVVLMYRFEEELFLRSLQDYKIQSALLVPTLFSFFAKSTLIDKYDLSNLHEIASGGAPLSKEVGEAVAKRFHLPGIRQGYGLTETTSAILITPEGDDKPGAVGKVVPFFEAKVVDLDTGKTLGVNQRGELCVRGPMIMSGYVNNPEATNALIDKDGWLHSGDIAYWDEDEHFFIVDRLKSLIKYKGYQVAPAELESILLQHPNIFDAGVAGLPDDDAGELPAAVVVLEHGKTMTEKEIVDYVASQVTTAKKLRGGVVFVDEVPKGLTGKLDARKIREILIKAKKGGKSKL
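Inhibitors were tested against purified firefly luciferase in a biochemical, low-substrate format (both substrates at 10uM) and luminescence measured with a CCD imager.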
HEK cytotox = HEK 293 cell cytotoxicity; AID 1345083; HEK 293 viability, ATP luminescence (CellTiter-Glo), 48-72 h; 94,000 tested, 6.6% active; Potency, µM (top dose mostly 115 µM), for the others: at the top dose activity change, negative = cytotoxicity, usual class: inhibitors; further: on the % scale 0 is the no-effect control and ±100 the full control effect; nearly all actives have a fitted effect of over 60% in size
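Cytotoxicity was scored by loss of ATP-coupled luminescence (CellTiter-Glo) in HEK 293 cells. Compound treatment ran 48 or 72 hr at 37 degree Celsius, 5% CO2, 95% humidity.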
NPR1 antag = human Npr1 receptor antagonism | P16066 | HEK293 hNpr1 GloSensor cGMP, ANP-stimulated luminescence | Potency, µM (doses to about 46.3 µM), for inactives: at the highest dose activity change, negative = inhibition, usual class: inhibitors | 76,000 tested, 1.6% active; calls by dose curve; further: on the % scale 0 is the no-effect control and ±100 the full control effect; nearly all actives have a fitted effect of over 60% in size
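Compound pre-incubated 30 min at room temperature on GloSensor-loaded HEK293 cells stably carrying hNpr1 and the pGS-40F cGMP biosensor. Stimulation uses hNppA at 0.1 nM final; luminescence is taken at baseline and 20 min post-agonist.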
NIH3T3 tox = cytotoxic compounds in NIH 3T3 cells | NIH 3T3 viability, CellTiter-Glo ATP luminescence, 48-72 h | Potency, µM (top dose mostly 96.7 µM), inactives show at the highest dose activity change, negative = cytotoxicity, actives largely listed as inhibitors | 94,000 tested, 4.3% active; further: on the % scale 0 is the no-effect control and ±100 the full control effect; nearly all actives have a fitted effect of over 55% in size
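Viability of NIH 3T3 cells after 48 or 72 hr compound treatment at 37 °C was assessed by CellTiter-Glo, with luminescence imaged following a 10 min room-temperature step.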
NPR1 antag cnf = hNpr1 antagonism, confirmation assay. Potency, µM (titrated, usually from 57.6 µM), without a hit: at the top dose activity change, negative = inhibition, usual class: inhibitors. shares compounds with NPR1 antag. 1,400 tested, 76% active. HEK293 hNpr1 cGMP GloSensor luminescence, ANP-stimulated; calls by dose curve; further: nearly all actives have a fitted effect of over 70% in size
NPR2 antag = hNpr2 antagonism, selectivity versus Npr1 | AID 1347046 | Potency, µM (top dose mostly 57.6 µM), for the others: top-dose activity change, negative = inhibition, usual class: inhibitors | shares compounds with NPR1 antag | 1,400 tested, 67% active | HEK293 hNpr2 GloSensor cGMP luminescence, CNP-stimulated; calls by dose curve; further: nearly all actives have a fitted effect of over 70% in size
FLuc inh counter = inhibits firefly luciferase, false Npr1 antagonist flag; Potency, µM (titrated, usually from 57.6 µM), for inactives: at the highest dose activity change, negative = inhibition, hits mostly inhibitors; shares compounds with NPR1 antag; 1,400 tested, 0.7% active; AID 1347047; purified FLuc enzyme, luminescence, Km substrate; further: series mostly up to about 58 µM; 0% is about no effect
GloSensor cGMP = control cell line activity, Npr1 antagonist counter-screen; shares compounds with NPR1 antag; HEK293 GloSensor cGMP, SNP-stimulated, luminescence; Potency, µM (top dose mostly 57.6 µM), inactives show at the top dose activity change, negative = inhibition, usual class: inhibitors; 1,400 tested, 69% active; calls by dose curve; further: on the % scale 0 is the no-effect control and ±100 the full control effect; nearly all actives have a fitted effect of over 70% in size
Active calls of the source: *; i = inactive; ? = inconclusive; . = no result given; [ ] = remark or other dose. Unless noted, the call rests on the fitted dose curve; in most records, active means well fitted curve in the direction sought with a large enough effect; inconclusive means small, poorly fitted or top-dose-only effect, or another doubt; inactive means no such curve, though single readings can be large; an effect the other way counts as inactive or inconclusive. Potency means the concentration at half of the fitted maximal effect.

SMILES | Luciferase inh | HEK cytotox | NPR1 antag | NIH3T3 tox | NPR1 antag cnf | NPR2 antag | FLuc inh counter | GloSensor cGMP
Cc1ccc(NC(=O)C2CCN(c3cc(C(F)(F)F)ncn3)CC2)cc1Cl | i | ? | 10µM* | 18µM* | 12µM* | 19µM* | -1% | 12µM*
COc1ccc(C2Cn3nnc(C(=O)N4CCN(C(=O)c5cc(C)ccc5C)CC4)c3CO2)cc1 (stereo unspecified) | i | ? | ? | ? | ? | -23% | -1% | -15%
Cc1cc2c(N3CCC(NCc4noc(C5CCC5)n4)CC3)ncnc2s1 | i | ? | 2µM* | ? | 1.5µM* | 3.1µM* | 2% | 1.7µM*
CN(C)C(=O)c1cccc2c1CCN2C(=O)C1CC1 | i | 6% | 14% | -10% | . | . | . | .
Clc1cccc(-c2cnc([C@@H]3COCCN3Cc3cnc4ccccc4c3)[nH]2)c1 | i | 63µM* | 28µM* | 79µM* | ? | ? | -1%[86.2 µM] | ?
FC(F)(F)c1ccc(N2C3CCC2CN(Cc2cccc(-c4cccnc4)c2)C3)cc1 | . | ? | . | -20% | 7.7µM* | 9.7µM* | -1% | 6.1µM*
O=C(CCC(F)(F)F)N1CCCC(CCc2c(F)cccc2F)C1 (stereo unspecified) | i | -29% | 0% | ? | . | . | . | .
O=C(c1ccccc1F)N1CCCC1C(=O)N1CCCC1c1nc2ccncc2[nH]1 (stereo unspecified) | . | -2% | . | -14% | . | . | . | .
O=C(NC1CCCCCC1)c1csc(N2CCN(c3ccccc3)CC2)n1 | i | ? | ? | ? | 24µM* | ? | -15% | ?
CC(C)C(=O)N1Cc2ccccc2CC2(CCCCN2CC2CCNC2)C1 (stereo unspecified) | . | -21% | . | ? | . | . | . | .
c1ccc(CCCN2CC[C@H](c3nc4ccccc4[nH]3)C2)cc1 | ? | ? | -21%[70.6 µM] | ? | . | . | . | .
COc1cccc(-c2noc(CC3CCN(C(=O)c4cccc(Cl)c4)CC3)n2)c1 | i | ? | 8.9µM* | ? | 7.7µM* | 11µM* | -12% | 7.7µM*
COC(=O)c1ccc(NC(=O)Cn2c(-c3cnccn3)nc(C)c(C)c2=O)cc1 | i | -23% | -18% | -30% | . | . | . | .
CC(C)c1cc(C(=O)NC2CCN(c3ncccc3C#N)CC2)n(C)n1 | i | ? | 7.1µM* | ? | 8.6µM* | 12µM* | 1% | 7.7µM*
CN1CCC2(C1)CN(CC1CC1)c1ccc(C(=O)NC3COC3)cc12 (stereo unspecified) | i | ? | 3%[70.6 µM] | -15%[138 µM] | . | . | . | .
COc1ccc(-c2cnc3[nH]cc(CC(=O)Nc4ccc(OC)nc4)c3c2)cc1 | i | ? | ? | ? | ? | ? | -1%[86.2 µM] | ?
CC(C)(O)c1cc(CC2(NCC3CCCCC3)COC2)no1 | i | 1%[172 µM] | 12%[70.6 µM] | -12%[174 µM] | . | . | . | .
O=C(c1cc(F)ccc1F)N1CCC(Oc2cccnc2)C1 (stereo unspecified) | . | -9% | . | -22% | . | . | . | .
Cc1cccc(C(=O)N2CCC3(CC2)CCC(O)(CN(C)C)CC3)c1 | . | -15% | . | -23% | . | . | . | .
COc1ccc(OC)c(CNC(=O)c2cccc3c2CCN3C(=O)c2ccc(F)cc2)c1 | i | ? | ? | ? | ? | ? | 4% | ?
COc1ccc(-c2c(C(=O)N3CCN(C(C)=O)CC3)nc3sccn23)cc1 | . | i | . | 1% | . | . | . | .
O=C(C1CCN([S+](=O)([O-])c2cccc(C(F)(F)F)c2)CC1)N1CCC(N2CCOC2=O)CC1 | . | -11% | . | -31% | . | . | . | .
COc1cccc(CC(=O)N2CCCn3nc(C)c(-c4ccccc4-c4ccccc4)c32)c1 | i | ? | ? | 79µM* | ? | 31µM* | 2%[86.2 µM] | -25%[86.2 µM]
CCOC(=O)C1CCN(C(=O)c2nc3sccn3c2-c2cccnc2)CC1 | . | 1% | . | i | . | . | . | .
CCOc1ccc(NC(=O)CCC2CCN(c3cc(NC4CC4)ncn3)CC2)cc1 | i | ? | ? | -19% | ? | ? | -29% | ?
SMILES | Luciferase inh | HEK cytotox | NPR1 antag | NIH3T3 tox | NPR1 antag cnf | NPR2 antag | FLuc inh counter | GloSensor cGMP
O=C(Nc1ccc(Cl)cc1)c1nc2c(o1)CCN(Cc1cc(F)ccc1F)CC2 | i | ? | 13µM* | ? | 16µM* | 13µM* | 0%[86.2 µM] | 9.9µM*
O=C(c1ccc(F)cc1)N1CCC(Cc2nc(-c3ccc(F)cc3)no2)CC1 | i | ? | 1.4µM* | ? | 1.7µM* | 2.7µM* | -1% | 1.9µM*
O=C(Nc1ccc(Cl)cc1)c1nc2c(o1)CCN(CC1CCCC1)CC2 | i | ? | 28µM* | ? | 35µM* | 31µM* | -14%[86.2 µM] | 25µM*
O=C(NCc1ccncc1)c1ccc(Cn2ccn3nc4c(c3c2=O)CCCC4)cc1 | i | ? | -16% | ? | . | . | . | .
O=C(c1cc(F)ccc1F)N1CCN(c2cc(-c3ccc(Cl)cc3)[nH]n2)CC1 | i | 35µM* | ? | 28µM* | 27µM* | 24µM* | 1% | 31µM*
CC1CCC2(CC1)NC(=O)N(CC(=O)Nc1cccc(F)c1)C2=O (stereo unspecified) | i | -12% | 0% | -3% | . | . | . | .
CCOc1ccccc1C(=O)N1CCC(Cc2nc(-c3ccc(OC)cc3)no2)CC1 | i | ? | 11µM* | ? | 24µM* | 22µM* | 1% | 24µM*
O=C(NCCc1ccccn1)c1cc2n(n1)CC(c1ccc(Br)cc1)OC2 (stereo unspecified) | i | ? | 11µM* | ? | 22µM* | 24µM* | -13% | 24µM*
O=C(CN1C(=O)NC(c2ccc(Cl)cc2)C2=C1COC2=O)Nc1ccc(Br)cc1F (stereo unspecified) | i | 35µM* | ? | 28µM* | 24µM* | ? | -1% | 27µM*
